Screening data from PubChem.
DRD3 antagonist: antagonists of human D3 dopamine receptor | P35462 | D3R cells, DiscoveRx beta-arrestin luminescence, antagonist mode; stronger effect = lower value | max response, negative = inhibition, % | 360,000 compounds, 2.5% hits; in the data active means max response below about -50%; inconclusive means no clear call, values can overlap the other calls; further: on the % scale 0 is the no-effect control and ±100 the full control effect
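Cells plated overnight at 1500 cells/well, then exposed to library compounds with dopamine controls for 90 minutes at 37 degrees C. DiscoveRx reagent added for 30–60 minutes at room temperature; luminescence read, quantitative HTS format.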
D1 PAM: human D1 dopamine receptor positive modulation; P21728; HEK293 TREx D1 cells, calcium flux, dopamine EC20 potentiation; potentiation, % at 10 µM; 360,000 compounds, 0.036% hits; AID 504651; in the data active means potentiation above about 30%; further: 0% is about no effect
Target sequence (P21728 whole entry, looked up): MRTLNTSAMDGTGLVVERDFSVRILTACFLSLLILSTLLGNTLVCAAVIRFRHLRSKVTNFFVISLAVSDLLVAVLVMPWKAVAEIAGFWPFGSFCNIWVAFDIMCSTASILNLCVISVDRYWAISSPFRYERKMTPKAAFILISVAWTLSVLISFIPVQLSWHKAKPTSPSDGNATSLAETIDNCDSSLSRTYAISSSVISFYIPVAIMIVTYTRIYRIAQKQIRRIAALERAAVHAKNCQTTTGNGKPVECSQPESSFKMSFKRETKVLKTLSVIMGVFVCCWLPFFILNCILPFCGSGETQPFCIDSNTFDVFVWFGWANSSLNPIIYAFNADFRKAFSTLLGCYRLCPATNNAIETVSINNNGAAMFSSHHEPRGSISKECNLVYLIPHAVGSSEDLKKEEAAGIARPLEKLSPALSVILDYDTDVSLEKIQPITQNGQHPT
ERG Ets-DNA blk: ERG Ets/DNA interaction inhibition; P11308; fluorescence polarization, His-ERG Ets domain / labelled DNA; Potency, µM (top dose mostly 76.9 µM), for the others: at the top dose FP activity, negative = inhibition, usual class: inhibitors; 370,000 compounds, 0.028% hits; AID 624246; active means well fitted inhibition curve with a large enough effect in the polarisation, with a control signal flat; inconclusive means small, poorly fitted or top-dose-only effect, or effect the other way, or a change in a side signal; inactive means no such curve, though single readings can be large or run the other way; the % refers to the polarisation;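 further: polarization taken with two DNA probes labelled with fluorescein and Texas red; potency means the concentration at half of the fitted maximal effect; % of control where 0% means no effect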
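His-tagged ERG Ets domain (1 uM in the protein solution; 300mM KCl, 50mM Tris-HCl, 1mM EDTA, 1mM DTT, pH 7.5) received compound, then a probe mix of 5 nM fluorescein-DNA and 100nM Texas-615-DNA. Fluorescence polarization was read for both dyes.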
D3 ag: D3 dopamine receptor (human) agonism | 410,000 compounds, 0.58% hits | max activation, % | P35462 | D3R DiscoveRx beta-arrestin cells, luminescence, 90 min; in the data active means max activation above about 30%; further: 0% is about no effect
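Cells at 1500/well, incubated overnight, then treated with pinned compounds (dopamine as control) for 90 min at 37 degrees C. DiscoveRx reagent added for 30 - 60 minutes at room temperature; luminescence read.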
D1 agonist: human D1 receptor agonism | HEK293 T-REx D1 cells, calcium flux, agonist mode | activation, % at 2 µM | 360,000 compounds, 1% hits; in the data active means activation above about 30%; further: 0% is about no effect
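Agonism was scored from calcium flux recorded over 180 s (1 read/s) after pintool compound addition, following a 10-cycle baseline. Cells were inducible force-coupled HEK293 TREx D1, plated overnight at 30 C and loaded with no-wash calcium dye.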
D1 antagonist: blocks dopamine activation of the human D1 receptor | P21728 | HEK293 TREx D1 cells, calcium flux, dopamine EC80; stronger effect = lower value | activity change, negative = inhibition, % at 10 µM | 360,000 compounds, 3.2% hits | AID 504652; in the data active means activity change below about -30%; further: on the % scale 0 is the no-effect control and ±100 the full control effect
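Kinetic fluorescence of a calcium dye serves as the read-out. D1-expressing Hek293 Trex cells, induced overnight at 30 C, are exposed to compound for 180 s before an EC80 dopamine addition, then read 180 s further.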
An asterisk follows results filed as active; ? = inconclusive; / = not tested or not shown; ! = not active in a repeat. Sampled rows, rich in hits. Any-hit rate of the full collection: about 6.1%.

SMILES | DRD3 antagonist | D1 PAM | ERG Ets-DNA blk | D3 ag | D1 agonist | D1 antagonist
CSc1nc(Oc2cccc(C(F)(F)F)c2)cc(C(F)(F)F)n1 | -0.3 | -6.6 | -3.6% | 1.1 | 2.1 | 9.2
CC(=O)N[C@H](C(=O)N[C@@H](C)C(=O)N[C@H](C#N)CC(=O)O)C(C)C | / | 2.1 | / | / | 2.4 | -9.9
COc1ccc(/C=N\NC(=O)CCN2CCN(c3ccccc3)CC2)cc1OC | ? | -7.0 | 3.2% | 15.5 | -0.3 | 2.6
CC(C)OCCCNC(=O)Cn1ncc2c(=O)oc3ccccc3c21 | 0.0 | 2.5 | 8.6% | 2.9 | 4.7 | -3.6
Cc1cc(NC(=O)c2cc(-c3cccs3)on2)no1 | 12.5 | -10.1 | -1.1% | 17.2 | 6.5 | -42.4*
COc1nccnc1NS(=O)(=O)c1ccc(NC(=S)NC(=O)c2ccc(F)cc2)cc1 | -64.7* | 0.1 | -18.2% | -7.2 | 2.9 | 1.1
CC(NCC(O)COCCC12CC3CC(CC(C3)C1)C2)c1ccccc1 (stereo not given) | 3.6 | 12.4 | 0.0% | -0.3 | 169.5* | 56.4
O=C(/C=C/c1cccc(Cl)c1)c1ccc([N+](=O)[O-])o1 | -83.7* | -6.0 | 8.2% | -10.0 | -0.7 | -6.6
Cc1ccc2ccc(C(Nc3ccccn3)c3ccccc3)c(O)c2n1 (stereo not given) | -59.4* | -6.7 | -1.7% | -16.7 | 1.4 | 5.8
Cc1cc(C)c(NC(=O)c2c[nH]c(=S)n2-c2ccc(F)cc2)c(C)c1 | 3.6 | -2.1 | -6.4% | -6.3 | 1.8 | 0.1
Cn1cc(/C=C(\C#N)C(=O)Nc2ncc(Cc3cccc(Cl)c3)s2)c2ccccc21 | / | -10.1 | / | / | 25.1 | -10.5
NC(=O)c1ccc(Cc2ncc(C(F)(F)F)cc2Cl)s1 | 0.0 | -6.7 | -0.8% | -2.2 | 5.5 | 0.8
O=C(N[C@@H](Cc1ccccc1)C(=O)OCc1ccccc1)c1nc[nH]c1C(=O)NC(c1ccccc1)c1ccccc1 | 0.0 | -1.0 | 1.7% | 3.3 | 6.2 | -8.5
CCOC(=O)COc1ccc(S(=O)(=O)c2ccc(OCC(=O)OCC)cc2)cc1 | -21.7 | -4.1 | / | -2.6 | 22.1 | -3.4
Cc1nc(-c2ccccn2)sc1C(=O)Nc1ccc(Cl)c(Cl)c1 | 31.2 | / | -0.5% | 5.2 | / | /
COC(=O)c1nc(NC2=NCCCCC2)n[nH]1 | -1.7 | -2.5 | 15.1% | 1.1 | 0.7 | -36.4*
CCCS(=O)(=O)c1nc(S(=O)(=O)c2ccc(Cl)cc2)c(N2CCC(O)CC2)s1 | 2.1 | 51.6* | -1.2% | -12.6 | 3.3 | -16.2
Cc1ccc(C2N3CC4(C)CN2CC(c2ccccc2)(C3)C4=O)cc1 (stereo not given) | / | -0.8 | 0.1% | 0.6 | 0.8 | -7.3
CS(=O)(=O)N1CCc2cc(C(=O)N3CCCC3)ccc21 | 14.4 | -2.0 | 21.4% | 16.9 | 2.2 | 9.7
O=C(C1CCN(S(=O)(=O)c2cccc3cccnc23)CC1)N1CCc2ccccc21 | -52.6* | 1.8 | -2.2% | 1.3 | 2.7 | -25.9
COCCN=C1N[C@@H](c2ccc(Br)cc2)C(C(=O)OC)=C(C)N1Cc1ccccc1 | 14.5 | -4.0 | -4.9% | 0.4 | 33.8*! | -33.7*!
CN(C)CCCN(C(=O)CCc1ccccc1)c1nc2ccc(Cl)cc2s1 | -16.9 | -8.5 | 4.9% | -34.7 | 31.4* | -8.3
CCOC(=O)c1ccccc1NC(=O)CC(C)CC(=O)O (stereo not given) | 0.0 | -9.3 | -10.4% | -14.9 | 7.4 | 7.6
Cc1cc(=O)oc2cc(OCC(=O)OCC(=O)Nc3ccccc3Br)ccc12 | ? | -1.6 | 8.2% | -9.3 | 7.3 | -3.4
c1ccc(CC[C@@H]2CC[C@@H](CCc3ccccc3)N2)cc1 | -87.8* | -1.4 | 6.1% | -13.7 | 14.5 | /
SMILES | DRD3 antagonist | D1 PAM | ERG Ets-DNA blk | D3 ag | D1 agonist | D1 antagonist
Cc1ccc(S(=O)(=O)NC(=O)COc2cc(C)ccc2C(C)C)cc1 | -55.3* | 3.2 | -13.8% | -7.3 | 7.8 | -44.5*
Cc1ccc(S(=O)(=O)N2[C@@H](c3ccc(Cl)cc3)C(C(=O)O)=CC[C@H]2c2cccc(Cl)c2)cc1 | -13.8 | 2.5 | -6.7% | -18.5 | 1.4 | 1.1
COc1ccc(C)cc1NC(=O)C(OC(=O)c1ccc([N+](=O)[O-])o1)c1ccccc1 (stereo not given) | -24.5 | -0.1 | 13.1% | -1.7 | -0.5 | -48.4*
COc1ccc(CN2CCC2(C)C(=O)NCCNC(C)=O)c2ccccc12 (stereo not given) | 25.8 | / | / | 0.5 | / | /
N#CCc1ccc(OCCCN2CCC(C(O)(c3ccccc3)c3ccccc3)CC2)cc1 | -68.2* | / | / | -18.0 | / | /
CC(=O)Nc1ccc(OC(=O)c2cccs2)cc1 | -4.7 | -3.2 | -1.3% | -8.0 | 14.4 | -6.0
COC(=O)COc1ccc(S(=O)(=O)Nc2ccc3c(c2)OCCO3)cc1Cl | 23.0 | -6.8 | -7.1% | -15.7 | 11.0 | -32.5*
CCCC(=O)OC1CC(C)N(C(=O)c2ccccc2)c2ccc(C)cc21 (stereo not given) | ? | -23.5 | -2.1% | -8.2 | 32.1* | -7.9
O=C(c1ccc([N+](=O)[O-])cc1Cl)N1CCN(Cc2ccccc2)CC1 | 41.3 | / | / | -6.5 | / | /
Cc1cccc2c1-c1sc(C(=O)N3CCN(c4ccccc4)CC3)cc1CO2 | / | -3.8 | 1.1% | -4.4 | 4.5 | -32.5*
Cc1cc(C(=O)NCCc2ccc(S(N)(=O)=O)cc2)c(C)o1 | -12.1 | -6.0 | -12.0% | -2.6 | 3.3 | -30.9*
c1ccc(-c2c(-c3ccccc3)n(Cc3ccco3)c3ncnc(NCCCn4ccnc4)c23)cc1 | -95.2* | 7.0 | 0.6% | 2.7 | 51.8* | 0.5
O=C1N/C(=N\S(=O)(=O)Cc2ccccc2)S/C1=C/c1cc([N+](=O)[O-])ccc1O | ? | 22.4 | 17.4% | -11.1 | 267.1* | 80.5
CN(CCCC(=O)O)c1ccc(N=Nc2ccc([N+](=O)[O-])cc2)cc1 | -86.8* | / | 21.9% | -18.3 | / | /
COc1ccc(N=C2C(=S)N(c3ccc(OC)cc3)C(=NS(=O)(=O)c3ccccc3)N2c2ccccc2)cc1 | -9.1 | / | 10.7% | 4.3 | / | /
CCOc1ccc(C2C(C#N)=C(N)Oc3cc(C)n(Cc4ccco4)c(=O)c32)cc1OC (stereo not given) | -52.6* | -1.1 | -6.0% | 2.7 | 1.8 | -0.6
CCC(c1ccc(O)c(O)c1)C(CC)c1ccc(O)c(O)c1 (stereo not given) | 0.0 | / | 3.0% | 16.2 | / | /
CCCn1nc2cc(C(=O)NCCc3cccs3)ccc2c1OCC | 7.7 | -12.1 | 8.8% | -7.6 | 1.4 | -82.9*
CC(=O)c1ccc(N2CCN(C(=O)C3(S(=O)(=O)c4ccc(Cl)cc4)CC3)CC2)cc1 | -26.7 | -10.4 | -7.2% | 3.1 | 3.6 | -12.1
